Data from PubChem BioAssay.
Several values for one entry are separate records, joined by “and”; a condition that tells them apart may be missing. Equal entries are not always repeated.

What follows are molecules tested on Human papillomavirus type 1a protein E7 (residues 44-93) (assay: small molecules binding HPV E7 44-93 – biochemical, small-molecule microarray, residues 44-93, 635 nm fluorescence, primary screen (AID 1108;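 further: E7 fragment applied at 1 µg/mL in TBST for 1 h at 4 C; score combines spot fluorescence with its signal to noise ratio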)). Conditions: fluorescence 635 nm, higher = more signal.

Structure (SMILES)	composite z-score
CC(CO)N1C(=O)[C@@H]2C3C(=O)OCCC=C[C@H]3OC23C=CCN(CCN2CCOCC2)C(=O)[C@@H]13 (some centres undefined)	-1.05 and 0.497
COC(=O)C1=C(C)N(Cc2ccccc2)C2=C(C(C)=O)[C@H](c3ccccc3)[C@@](O)(C(=O)OC)C(=O)N2[C@@H]1c1ccccc1	0.895 and -1.59
CC(C)=NOC[C@@H](O)COCc1ccco1	-1.92
C[C@@H]1CC[C@H]2C(=O)NC[C@@H](O)CN2[C@H]1c1ccc(Br)cc1	0.111 and -0.325
CCOC(=O)[C@@H]1CC2O[C@]23C[C@@H]1C(=O)N1CCC[C@@H]1[C@H]3O[Si](C)(C)C(C)(C)C (some centres undefined)	-1.22 and -0.182
C[N+](C)(C)CCCCNC(=O)[C@H]1C[C@H]2C(=O)N[C@@H](CCCC[N+](C)(C)C)C(=O)N2[C@H]1c1ccc(O)cc1	1.29 and 0.0427
CC(C)[Si]1(C(C)C)OCc2cc(CCCc3cc4c(c(CCc5ccccc5)n3)[Si](C(C)C)(C(C)C)OC4)nc(CCc3ccccc3)c21	0.206 and 0.469
COC(=O)C1=C(C)N(Cc2ccccc2)C2=C3C(=O)N(c4ccccc4)C(=O)[C@@H]3[C@@](O)(C(=O)OC)C(=O)N2[C@@H]1c1ccccc1	-0.996 and 0.49
CO[C@H]1COC(=O)CC=C[C@H](C)[C@H](OC)COC(=O)[C@@H](C)COC(=O)CC=C[C@@H]1C	0.25 and -0.333
C=CCN(C(=O)C1N(c2ccc(CCO)cc2)C(=O)C2C(C(=O)O)C3C=CC21O3)c1ccc(OC)cc1 (centres undefined)	-0.178 and -3.84
COC(=O)[C@@]1(Cc2ccc(F)cc2)[C@H]2c3cc(C(=O)N4CCCC4)n(Cc4c(CO)[nH]cc(C)c4=O)c3C[C@H]2CN1C(=O)c1ccccc1	0.866 and 0.952
CC(CO)N1C(=O)[C@@H]2C3C(=O)OCCC=C[C@H]3OC23C=CCN(c2ccc(Cl)cc2)C(=O)[C@@H]13 (some centres undefined)	-0.999 and 0.188
C=CCN(CCCC)C(=O)C(c1cccs1)N(C(=O)/C=C\C(=O)O)c1c(Cl)cccc1CO (centres undefined)	-1.23 and -1.01
CCOC(=O)C[C@H]1[C@H](OC(=O)c2ccccc2-c2ccccc2)[C@@H](NC(=O)c2ccccc2)c2cc(OCCCO)ccc2N1C(=O)c1ccc2ccccc2n1	0.288 and 1.08
C=CCN(C(=O)C1N(c2c(Cl)cccc2CO)C(=O)C2C(C(=O)O)C3C=CC21O3)C(C)(C)C (centres undefined)	-0.375 and -1.73
C#CCCCON=C1C[C@@H](O)[C@@H](O)[C@@H]2[C@@H]3C(=O)N(C4CCCCC4)C(=O)[C@@H]3CC[C@H]12	0.774
C=CCN(CCCC)C(=O)C1N(c2ccc(CCO)cc2)C(=O)C2C(C(=O)O)C3C=CC21O3 (centres undefined)	-2.07 and -0.32
C=CCN(C(=O)C1N(c2c(Cl)cccc2CO)C(=O)C2C(C(=O)O)C3C=CC21O3)c1ccc(OC)cc1 (centres undefined)	-0.716 and -1.82
CON(C)C(=O)c1nnc2c3ccccc3n(S(=O)(=O)c3ccc(C)cc3)c2n1	0.652 and 1.1
CCCC[C@@H]1CN2[C@H](c3ccc(Br)cc3)[C@@H](C)CC[C@H]2C(=O)O1	-0.519 and 0.166

Structure (SMILES)	composite z-score
C=CCN(CCCCC)C(=O)C1N(c2ccc(CCO)cc2)C(=O)C2C(C(=O)O)C3C=CC21O3 (centres undefined)	-0.351 and -0.928
C=CCN(Cc1ccccc1)C(=O)C1N(C(C)(C)CO)C(=O)C2C(C(=O)O)C3C=CC21O3 (centres undefined)	-1.71 and -2.2
O=C1C[C@]2(c3ccc([N+](=O)[O-])cc3)C(=O)N(Cc3ccccc3)c3cc(CO)ccc3[C@H]2N1C1CCCCC1	0.986 and 0.622
C=CCN(Cc1ccccc1)C(=O)C(c1cccs1)N(C(=O)/C=C\C(=O)O)c1c(Cl)cccc1CO (centres undefined)	-1.63 and -2.43
CCOC(=O)c1ccc(NC(=O)O[C@H]2[C@H](OC(=O)Nc3ccccc3)[C@@H](OC(=O)Nc3ccccc3)[C@@H](OC)O[C@@H]2CO)cc1	0.249 and 1.18
C=C(C)C(=O)OC[C@@H]1CN2[C@@H](CC[C@@H](C)[C@@H]2c2ccc(Br)cc2)C(=O)O1	0.854
CC(CO)N1C(=O)[C@@H]2C3C(=O)OCCC=C[C@H]3OC23C=CCN(Cn2nnc4ccccc42)C(=O)[C@@H]13 (some centres undefined)	-0.394 and 0.27
O=C(NN=C1C[C@@H](O)[C@@H](O)[C@@H]2[C@@H]3C(=O)N(Cc4ccc5c(c4)OCO5)C(=O)[C@@H]3CC[C@H]12)OCc1ccccc1	-0.984
COC(=O)[C@@]1(Cc2ccc(OC)cc2)[C@H]2c3cc(C(=O)N(C)C)n(Cc4ccc(O)c(OC)c4)c3C[C@H]2CN1C(=O)c1ccccc1	1.31 and 1.43
O=C1NC(=O)C2C1C=CC(C(O)c1ccc([N+](=O)[O-])cc1)N2Nc1ccc(Cl)cc1Cl (centres undefined)	0.481 and -0.621
CC(C)=CCCC(C)=CCON=C1C[C@@H](O)[C@@H](O)[C@@H]2[C@@H]3C(=O)N([C@@H](C)c4ccccc4)C(=O)[C@@H]3CC[C@H]12	0.893
COC(=O)C1=C(C)N(Cc2ccccc2)C2=C3C(=O)CCC[C@@H]3[C@@](O)(C(=O)OC)C(=O)N2[C@@H]1c1ccccc1	-0.0225 and -0.0706
CCCC[C@@H]1CN2[C@@H](CC[C@@H](C)[C@@H]2c2ccc(Br)cc2)C(=O)O1	1.27 and 1.07
CCN1C(=O)[C@H]2[C@H]3[C@H](O)[C@H](O)CC(=NOC)[C@@H]3CC[C@H]2C1=O	-0.524
CC(C)OC(=O)C=C1C[C@@H](c2cccc(C(F)(F)F)c2)O[C@@H](c2cccc(C(F)(F)F)c2)O1	1.34 and 0.979
CC(C)=NO[C@@H](C)c1cc(-c2c(C)cc(C)cc2C)no1	-0.379
C=CCN(C(=O)C1N(CCOCCO)C(=O)C2C(C(=O)O)C3C=CC21O3)c1ccc(OC)cc1 (centres undefined)	-0.754 and -1.72
C=CCN(C(=O)C(c1cccs1)N(CCOCCO)C(=O)/C=C\C(=O)O)c1ccc(OC)cc1 (centres undefined)	-2.11 and -1.15
C=CCN(Cc1ccccc1)C(=O)C(c1cccs1)N(C(=O)/C=C\C(=O)O)c1ccc(CCO)cc1 (centres undefined)	-0.325 and -0.505
